D1 potentiator: potentiators of human D1 dopamine receptor; P21728; HEK293 TREx D1 cells, calcium flux, dopamine EC20 potentiation; potentiation, % at 10 µM; actives 0.036% (n = 360,000); in the data active = potentiation above about 30%
DRD3 antagonist: blocks the human D3 dopamine receptor; P35462; D3R cells, DiscoveRx beta-arrestin luminescence, antagonist mode; stronger effect = lower value; max response, negative = inhibition, %; actives 2.5% (n = 360,000); AID 652054; in the data active = max response below about -50%; inconclusive = no clear call, values can overlap the other calls
Target sequence (P35462 whole entry, looked up): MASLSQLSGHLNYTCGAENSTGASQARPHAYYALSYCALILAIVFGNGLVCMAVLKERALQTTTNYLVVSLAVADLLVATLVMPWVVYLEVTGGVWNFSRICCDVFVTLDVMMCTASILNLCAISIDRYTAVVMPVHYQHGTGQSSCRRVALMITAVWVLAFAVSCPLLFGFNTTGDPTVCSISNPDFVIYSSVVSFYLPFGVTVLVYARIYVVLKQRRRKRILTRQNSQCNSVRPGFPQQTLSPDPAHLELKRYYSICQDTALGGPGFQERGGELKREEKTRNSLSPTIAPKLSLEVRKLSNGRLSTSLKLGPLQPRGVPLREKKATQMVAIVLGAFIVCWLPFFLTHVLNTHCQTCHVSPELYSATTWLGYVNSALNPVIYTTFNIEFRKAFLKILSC
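Cells expressing the human receptor were seeded at 1500 cells/well, incubated overnight at 37 degrees C in 5% CO2, then exposed to library compounds with dopamine controls for 90 minutes at 37 degrees C before luminescent detection.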
D1 antagonist: human D1 dopamine receptor antagonism; actives 3.2% (n = 360,000); activity change, negative = inhibition, % at 10 µM; P21728; AID 504652; HEK293 TREx D1 cells, calcium flux, dopamine EC80; stronger effect = lower value; in the data active = activity change below about -30%
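Using tetracycline-induced force-coupled D1 Hek293 cells and a calcium dye, signals were followed for 180 s after compound, then for 180 s after EC80 dopamine, to detect inhibitors.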
D1 ag: human D1 receptor agonism | AID 504660 | activation, % at 2 µM | P21728 | HEK293 T-REx D1 cells, calcium flux, agonist mode | actives 1% (n = 360,000); in the data active = activation above about 30%
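Inducible HEK293 T-REx D1 cells, force-coupled to calcium signalling, were plated at 4000 cells/well with tetracycline and held overnight at 30 C. After no-wash calcium dye loading, compound-evoked calcium rise over 180 s flagged agonists.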
DRD3 agonist: agonists of human D3 dopamine receptor; P35462; D3R DiscoveRx beta-arrestin cells, luminescence, 90 min; max activation, %; actives 0.58% (n = 410,000); in the data active = max activation above about 30%
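Cells at 1500/well, incubated overnight, then treated with pinned compounds (dopamine as control) for 90 min at 37 degrees C. DiscoveRx reagent added for 30 - 60 minutes at room temperature; luminescence read.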
Numbers stand for hits; – = inactive; ? = inconclusive; · = no result shown; ! = a repeat was not active. Compounds with a hit are over-represented: about 6% of the library has one in this group of screens.

SMILES	D1 potentiator	DRD3 antagonist	D1 antagonist	D1 ag	DRD3 agonist
Nc1nonc1-n1nnc(C(=O)N/N=C/c2ccoc2)c1-c1ccccc1	–	–	–	35	–
CCOC(=O)N1CCN(Cc2ccccc2Cl)CC1	–	–	–	–	–
CC1CCN(C(=O)Cn2cc(SCc3cccc(F)c3)c3ccccc32)CC1	–	·	–	–	–
COc1ccc(/C(C)=N\Nc2nc(-c3ccc(Cl)cc3)cc(C(F)(F)F)n2)cc1OC	–	–	–	–	45
COc1cc(N)c(Cl)cc1NC(=O)c1ccccc1	–	–	-55	–	–
CC(C)(C)c1ccc(-c2nc(N)nc(N)n2)cc1	–	–	–	–	–
Cc1ccc2c(C)nc(NC3=NCN(CCc4ccccc4)CN3)nc2c1	–	·	-43	–	·
Cc1[nH]c(C)c(S(=O)(=O)N2CCN(c3ccc(Cl)cc3)CC2)c1C(=O)N1CCCC1	–	–	-33.7	–	–
Clc1ccc(SCCOCCN2CCc3ccccc3C2)cc1	–	-88.0	–	–	–
Cc1ccc(C(=O)NNC(=O)CSc2nnc3c(n2)[nH]c2ccc(C)cc23)cc1	–	–	–	–	–
COc1ccccc1CNc1ncc(-c2ccc(F)cc2)n1C	–	–	-62	–	–
Cc1cccc(N2CCN(C(=O)CN3C(=O)COc4ccc(S(=O)(=O)N5CCC(C)CC5)cc43)CC2)c1C	–	·	–	–	–
COc1cccc(Cn2c(CNC(=O)Cc3cccc(C)c3)nc3cccnc32)c1	–	·	–	–	–
Cc1noc(-c2ccc(-c3noc(-c4ccc(Cl)cc4)n3)cc2)n1	–	·	–	–	–
CCC(O)c1nc2ccccc2n1CCOc1cc(C)cc(C)c1 (centres undefined)	–	·	–	–	–
CN(C)CCCNc1nc2sc3c(c2c(=O)n1CCc1ccccc1)CCCCC3	–	–	–	59	–
CCOc1cc(C(=O)Nc2ccc(N3CCOCC3)cc2)cc(Br)c1OC	–	–	–	–	–
COc1ccc(C(=O)Nc2nc3n(n2)C(c2ccc(Cl)cc2)C=C(c2ccccc2)N3)cc1OC (centres undefined)	–	·	–	39	–
Cc1nn2c(C)c(C(=O)NC(C)(C)C)cnc2c1-c1ccc(F)cc1	–	·	–	–	–
Cn1nnnc1SCC(=O)NC(=O)Cc1ccccc1	–	?	-44	–	–
COc1ccc(NC(=O)C(C)n2nc(-c3cc(C)ccc3C)c3c(c2=O)CCCC3)cc1 (centres undefined)	–	·	–	–	–
CCOc1ccc(N2C(=O)C3=C(C(c4ccc(Cl)cc4)=NCCN3)C2c2cccnc2)cc1 (centres undefined)	–	–	-47	–	–
O=C(C[n+]1ccccc1)N1CCCc2ccccc21	–	-53	–	–	–
CCOCCCNC(=O)c1[nH]c2cc(C)ccc2c1Sc1ccc(Cl)cc1	–	·	–	–	–
CCOc1ccccc1CN1CCCC(C(=O)Nc2cccc(-n3cccn3)c2)C1 (centres undefined)	–	–	-64	49	–
SMILES	D1 potentiator	DRD3 antagonist	D1 antagonist	D1 ag	DRD3 agonist
COC(=O)c1nnn(CC(=O)Nc2cc(F)ccc2F)c1C(=O)OC	–	·	–	–	–
CC(C)C(=O)Nc1ccc(C(=O)Nc2ccc(S(=O)(=O)N3CCOCC3)cc2)cc1	–	–	–	–	–
Cc1ccc(C(=O)Nc2nnc(SCc3cc(=O)n4ccc(C)cc4n3)s2)cc1	–	·	–	–	–
O=C1CC(c2nnc(Cc3ccc(F)cc3Cl)o2)CN1c1ccccc1 (centres undefined)	–	·	–	–	–
CC1(C(=O)NS(=O)(=O)c2ccc(Cl)cc2)CCN1C(=O)CCc1ccc(Cl)cc1Cl (centres undefined)	·	-52	·	·	–
CC(=O)n1nc(-c2ccco2)nc1N	–	–	–	–	–
CCCC1=C(C(=O)OCC)C(c2ccco2)C(C#N)=C(N)O1 (centres undefined)	–	–	–	–	48.0
CCn1c(SCC(=O)NCc2cccs2)nnc1-c1cccs1	–	–	-39	–	–
COc1ccc(C(=O)CCN2CCCCCC2)cc1	–	-54	–	–	–
Cc1ccc(-n2c3c(c(=O)[nH]c2=O)C(NC(=O)c2ccccc2C)(C(F)(F)F)C(=O)N3)cc1 (centres undefined)	–	·	–	–	–
CS(=O)(=O)N(CC(=O)NCCSc1ccccc1)c1cc(C(F)(F)F)ccc1Cl	–	·	–	–	–
O/N=C/CCn1c(=S)sc2ccccc21	–	-51	–	–	–
CCC(CC)C(=O)Nc1cccc(-c2cn3cccnc3n2)c1	–	·	-34	–	–
NS(=O)(=O)c1ccc(CCNCc2ccccc2OCc2ccc(F)cc2)cc1	–	?	-40	41	–
COc1ccc(C2=NNC(c3cccs3)=Nc3ccc(OC)cc32)cc1	–	–	-38.6	–	–
COc1ccc(N=C(N)SCc2ccccn2)cc1	–	–	-43	–	–
CCC1CCCN1Cn1cnc2c([nH]c3ccccc32)c1=O (centres undefined)	–	–	–	–	–
CCOC(=O)c1c(C(=O)OCC)c(C)n(N2C(=O)CSC2=S)c1C	–	-62.1	–	–	–
Fc1ccc(Nc2c3c(nc4nncn24)CCC3)cc1	–	·	–	–	–
Cc1ccccc1OCC(O)CN1CCN(CC(O)COc2ccccc2C)C(C)C1 (centres undefined)	–	–	-40	–	–
O=C(O)c1cc(-c2ccc(Cl)s2)nc2ccccc12	–	–	–	–	–
O=C(CNS(=O)(=O)c1c(Cl)cccc1Cl)OCc1csc(-c2ccccc2)n1	–	–	-48	–	–
CC1(C)CC(=O)c2cc(OCC(=O)NCCCN3CCN(c4ccc(F)cc4)CC3)ccc2O1	–	-81	–	–	–
CCc1noc(-c2ccc(NCc3ccccc3)c([N+](=O)[O-])c2)n1	–	·	–	–	–
Nc1ccccc1C(=O)NCCCN1CCN(c2cccc(Cl)c2)CC1	·	-73	·	·	–
O=C(c1ccc([N+](=O)[O-])o1)N1CCN(c2nc3c(F)cc(F)cc3s2)CC1	–	–	-31	–	–
Cc1ccc(Nc2nc(C)cc(C)n2)c(C(=O)O)c1	–	·	–	–	–
